# High-throughput results deposited in PubChem by National Center for Advancing Translational Sciences (NCATS).
# An excerpt weighted towards active compounds, which were near 7.5% of everything screened.
# ELG1 genotox: induces genotoxicity in HEK293T cells with luciferase-tagged ELG1; HEK293T ELG1-luciferase reporter, luminescence, 16 h; Potency, µM (top dose mostly 46 µM), for inactives: at the highest dose activity change, positive = activation, most hits filed as activators; 330,000 compounds, 1.3% hits; AID 504466; note: % of control where 0% means no effect; nearly all actives have a fitted effect of over 60% in size
#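 Genotoxicity was scored as increased ELG1-luciferase reporter signal, measured by ONE-Glo luminescence (30 min, room temperature). Compound or vehicle exposure of the HEK293T reporter cells lasted 16 hr at 37°C.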
# SMN2 splice enh: increases expression of the SMN2 splice variant | Potency, µM (titrated, usually from 46.1 µM), for the others: at the top dose activity change, positive = activation, hits mostly activators | HEK293 SMN2-luciferase splicing reporter, luminescence, 30-36 h | 210,000 compounds, 2.8% hits; note: % of control where 0% means no effect; nearly all actives have a fitted effect of over 55% in size
#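 qHTS luciferase splicing reporter: luminescence rises when SMN2 exon 7 is included in transfected HEK293 cells. Compound exposure lasted 30-36 h at 37C, with 4.5 mM final sodium butyrate as control, followed by a ONE-Glo read.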
# NPC1 promoter act: activates the NPC1 promoter | Huh7 NPC1 promoter luciferase reporter, 24 h | 320,000 compounds, 2.4% hits | Potency, µM (top dose mostly 9.22 µM), for the others: at the top dose activation, hits mostly activators; note: % of control where 0% means no effect; nearly all actives have a fitted effect of over 60% in size
#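 Readout is luciferase luminescence, reflecting NPC1 promoter activation in stably transfected Huh7 cells after 24 h compound exposure at 37 °C in reduced-serum medium with 10% FBS.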
# Rab9 promoter act: activators of Rab9 promoter | Huh7 Rab9 promoter-luciferase reporter, luminescence, 24 h | AID 485297 | 320,000 compounds, 2.8% hits | Potency, µM (series often up to 9.22 µM), for inactives: at the top dose activation, negative = inhibition, hits mostly activators; note: % of control where 0% means no effect; nearly all actives have a fitted effect of over 60% in size
#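 Luciferase signal after 10 min detection reagent at ambient indicates Rab9 promoter upregulation; stably transfected Huh7 cells were treated 24 h with compound in DMSO at 37 °C, 5% CO2.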
# FLuc modulator: firefly luciferase modulation, counter-screen for miR-21 project. P08659. purified FLuc, Km substrates, luminescence inhibition. Potency, µM (top dose mostly 57.5 µM), for the others: top-dose activity change, negative = inhibition, hits mostly inhibitors. 360,000 compounds, 6.9% hits. AID 588342;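 note: plate controls were vehicle for no effect and reference inhibitor for full effect; nearly all actives have a fitted effect of over 55% in size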
#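 Biochemical qHTS of compounds, final roughly 60 µM downward over six points, against 10 nM purified firefly luciferase using Km concentrations of substrates (10 uM D-luciferin, 10 uM ATP) in Tris acetate pH 7.5 buffer; luminescence output.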
# Starred values were filed as active, the others as inactive; ? = inconclusive; · = no result shown; [ ] = dose if it differs, or a comment. Calls come from the whole dose curve; as a rule, active = well fitted curve in the direction sought with a large enough effect; inconclusive = small, poorly fitted or top-dose-only effect, or another doubt; inactive = no such curve, though single readings can be large; an effect the other way counts as inactive or inconclusive. Potency is the fitted concentration of half-maximal effect.
SMILES,ELG1 genotox,SMN2 splice enh,NPC1 promoter act,Rab9 promoter act,FLuc modulator
CCCNC(=O)c1cc(-c2ccc(Br)cc2)on1,?,?,2.24µM*,2.24µM*,?
COc1cccc(-c2cc(C(=O)N3CCc4ccccc4C3)[nH]n2)c1,?,·,25.5%,21.9%,10.7µM*
CC(=O)Nc1ccc2c(c1)nc(CCN1CCC(C)CC1)n2C,3.1%,3.1%,1.5%,10.2%,-1.5%
Cc1cnc(C(=O)Nc2ccccc2F)cn1,16.4µM*,?,3.55µM*,18.3%[1.84 µM],23.9µM*
O=C1NCCCCC1NS(=O)(=O)c1ccc(F)c(F)c1 (configuration not stated),1.1%,·,1.7%,-5.3%,-2.1%
